Experimental data as given in PubChem BioAssay AID1159580 (chemical genetic matrix, 2015).
Out of some 5,500 compounds screened, about 2,000 (36%) were called active. Not shown: some 18% with an inconclusive outcome. No stated cut-off is given here; in the data, active means normalized growth mostly below about 0.91 (no sharp cut-off); inconclusive means no clear call, values can overlap the other calls; inactive means mostly above about 0.92. This is one part of the list.

Test: chemical genetic growth profiling, strain panel (AID 1159580);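 further: tested at 20 µM; growth read once vehicle control cultures reached saturation at 30 °C; 1 = growth at the plate median or of vehicle wells; lower values mean less growth of the strain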
Details: S. cerevisiae deletion strains, growth OD
[1] = locus YAL013W, strain DEP1, hits give low values
[2] = locus YJR075W, strain HOC1, hits give low values
[3] = locus YMR307W, strain GAS1, hits give low values
[4] = locus YNL153C, strain GIM3, hits give low values
[5] = locus YNL322C, strain KRE1, hits give low values
[6] = locus YAL040C, strain CLN3, hits give low values
[7] = locus YCL061C, strain MRC1 (second series), hits give low values
[8] = locus YDR150W, strain NUM1, hits give low values
[9] = locus YDR363W, strain ESC2, hits give low values
[10] = locus YER002W, strain NOP16, hits give low values
[11] = locus YGR078C, strain PAC10, hits give low values
[12] = locus YNL175C, strain NOP13, hits give low values
[13] = locus YNL197C, strain WHI3, hits give low values
[14] = locus YNL224C, strain SQS1, hits give low values
[15] = locus YOR083W, strain WHI5 (second series), hits give low values

Measured: normalized growth

CCC1C2CC3C4N(C)c5ccccc5C45CC(C2C5OC(C)=O)N3C1OC(C)=O (configuration not stated)
inactive: [1] 1.01 | locus YBR021W, strain FUR4, hits give low values 1.01 | locus YBR229C, strain ROT2, hits give low values 1 | locus YCL029C, strain bik1, hits give low values 1.02 | locus YDL035C, strain GPR1, hits give low values 1.02 | locus YDL074C, strain BRE1, hits give low values 1.04 | locus YDL101C, strain DUN1, hits give low values 1.01 | locus YDL134C, strain PPH21, hits give low values 1.02 | locus YDL185W, strain tfp1, hits give low values 1.02 | locus YDL192W, strain arf1, hits give low values 1.01 | locus YDR101C, strain arx1, hits give low values 1.01 | locus YDR162C, strain NBP2, hits give low values 1.01 | locus YDR318W, strain mcm21, hits give low values 1.01 | locus YDR388W, hits give low values 1.03 | locus YDR502C, strain sam2, hits give low values 1.02 | locus YEL061C, strain CIN8, hits give low values 1.01 | locus YER110C, hits give low values 1.03 | locus YER155C, strain BEM2, hits give low values 1 | locus YER167W, strain BCK2, hits give low values 1.02 | locus YGL078C, strain dbp3, hits give low values 1 | locus YGL086W, strain mad1, hits give low values 0.997 | locus YGL248W, strain PDE1, hits give low values 1.01 | locus YGR135W, strain pre9, hits give low values 1.01 | locus YGR252W, strain gcn5, hits give low values 1.02 | locus YHR030C, strain SLT2, hits give low values 1.02 | locus YHR079C, strain IRE1 (second series), hits give low values 1 | locus YHR094C, strain hxt1, hits give low values 1.01 | locus YHR129C, strain ARP1, hits give low values 1.02 | locus YHR200W, strain rpn10, hits give low values 1.02 | locus YIL066C, strain RNR3, hits give low values 1.02 | locus YIL073C, strain SPO22, hits give low values 1.08 | locus YIL125W, strain kgd1, hits give low values 1.03 | locus YIR030C, strain dcg1, hits give low values 1.01 | locus YJL095W, strain BCK1, hits give low values 1.01 | locus YJL134W, strain LCB3, hits give low values 1.02 | locus YJL168C, strain set2, hits give low values 1.02 | locus YJL187C, strain SWE1 (second series), hits give low values 1.01 | locus YJR043C, strain POL32, hits give low values 1.01 | [2] 1.04 | locus YKL009W, strain mrt4, hits give low values 1.02 | locus YKL068W, hits give low values 1 | locus YKL085W, strain MDH1 (second series), hits give low values 0.995 | locus YKL085W, strain MDH1, hits give low values 0.995 | locus YKR001C, strain vps1, hits give low values 1.03 | locus YLR039C, strain RIC1, hits give low values 1.07 | locus YLR058C, strain SHM2, hits give low values 1.01 | locus YLR102C, strain apc9, hits give low values 1.03 | locus YLR262C, strain YPT6, hits give low values 1.09 | locus YLR268W, strain sec22, hits give low values 1.02 | locus YLR330W, strain CHS5, hits give low values 1.02 | locus YLR342W, strain FKS1 (second series), hits give low values 1.03 | locus YLR371W, strain rom2, hits give low values 1.01 | locus YLR418C, strain cdc73, hits give low values 1.04 | locus YML016C, strain PPZ1, hits give low values 1.01 | locus YML032C, strain rad52, hits give low values 1.02 | locus YML124C, strain tub3, hits give low values 1.01 | locus YMR078C, strain ctf18, hits give low values 0.999 | locus YMR223W, strain ubp8, hits give low values 1.01 | locus YMR263W, strain SAP30, hits give low values 1.01 | [3] 0.992 | locus YNL067W, strain RPL9B, hits give low values 1.02 | locus YNL128W, strain TEP1, hits give low values 1.01 | [4] 1 | locus YNL233W, strain BNI4, hits give low values 1.02 | locus YNL250W, strain rad50, hits give low values 1.01 | locus YNL271C, strain bni1, hits give low values 1.01 | locus YNL298W, strain CLA4, hits give low values 1.02 | locus YNL307C, strain MCK1, hits give low values 1.02 | [5] 1.01 | locus YNR052C, strain pop2, hits give low values 1.02 | locus YOL006C, strain TOP1, hits give low values 1.14 | locus YOL012C, strain htz1 0.814 | locus YOL147C, strain pex11, hits give low values 1.02 | locus YOR061W, strain CKA2, hits give low values 1.01 | locus YOR069W, strain VPS5, hits give low values 1.01 | locus YOR136W, strain idh2, hits give low values 1.02 | locus YOR144C, strain elg1, hits give low values 1.01 | locus YOR184W, strain ser1, hits give low values 1.01 | locus YOR316C, strain cot1, hits give low values 1.02 | locus YPL055C, strain LGE1, hits give low values 1.04 | locus YPR119W, strain clb2, hits give low values 1 | locus YPR141C, strain kar3, hits give low values 1.01 | locus YPR163C, strain tif3, hits give low values 1.02 | locus YPR167C, strain met16, hits give low values 1.01 | strain wtn01, hits give low values 1.04

CO[C@H]1CC=C2CCN3CCC4=C(CC(=O)OC4)[C@]23C1
inactive: [6] 0.99 | [7] 1 | [8] 1.01 | [9] 1.07 | [10] 1.01 | [11] 1.01 | [2] 1.01 | [3] 0.999 | [4] 0.981 | [12] 1.01 | [13] 1.03 | [14] 0.997 | [5] 0.998 | [15] 1.06

Nc1ccn([C@H]2CC[C@@H](CO)O2)c(=O)n1
inactive: [1] 1.01 | [6] 1.01 | [7] 0.988 | [8] 0.994 | [9] 1.01 | [10] 0.987 | [11] 0.989 | [3] 0.993 | [4] 1.04 | [12] 1 | [13] 1 | [14] 0.997 | [15] 1.01
